Measured values published in PubChem BioAssay (NCATS).
Inconclusive results are not listed. The source holds several records for some structures; these can differ, active in one and inactive in another. Active and inactive are the calls of the source. Unless noted, the call rests on the fitted dose curve; in most records, active means well fitted curve in the direction sought with a large enough effect; inconclusive means small, poorly fitted or top-dose-only effect, or another doubt; inactive means no such curve, though single readings can be large; an effect the other way counts as inactive or inconclusive.

Legend:
[1] = target: Beta-2 adrenergic receptor (Homo sapiens) (UniProt P07550); assay: qHTS validation assay of beta-arrestin-biased ligands of beta2-adrenergic receptor (AID 485366); further: 0% is about no effect
Sequence of Beta-2 adrenergic receptor (Homo sapiens) (P07550 whole entry, looked up): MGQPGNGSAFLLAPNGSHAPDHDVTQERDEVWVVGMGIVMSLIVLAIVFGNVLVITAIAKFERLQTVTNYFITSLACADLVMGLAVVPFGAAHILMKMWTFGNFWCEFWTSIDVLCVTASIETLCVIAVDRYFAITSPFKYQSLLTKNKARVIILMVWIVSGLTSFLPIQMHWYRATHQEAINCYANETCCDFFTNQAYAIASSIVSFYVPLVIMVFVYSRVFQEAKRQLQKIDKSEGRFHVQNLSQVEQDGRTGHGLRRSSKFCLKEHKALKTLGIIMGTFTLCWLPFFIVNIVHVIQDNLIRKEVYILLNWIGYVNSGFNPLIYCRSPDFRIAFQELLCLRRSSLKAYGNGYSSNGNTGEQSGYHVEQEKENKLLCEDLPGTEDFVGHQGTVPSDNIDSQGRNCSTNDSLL
Summary of the method: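 Tango cells expressing recombinant beta2-AR and beta-arrestin with tTA-driven luciferase, in DMEM with 1% FBS. Compounds were titrated up to 46 microM for 18 hr at 37 degrees C. Luminescence was read 15 min after substrate; curves were fitted and class-assigned.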

[2] = Quantitative high throughput screen for delayed death inhibitors of the malarial parasite plastid, 96 hour incubation (AID 488745); further: nearly all actives have a fitted effect of over 70% in size; further: potency means the concentration at half of the fitted maximal effect
Summary of the method: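 Growth of reporter-bearing P. falciparum in red cells is measured after 96 h with compound, covering two erythrocytic cycles. Luminescence from the integrated luciferase serves as the growth signal.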

[3] = target: Thioredoxin reductase 1, cytoplasmic (Rattus norvegicus) (UniProt O89049); assay: qHTS Assay for Substrates of Mammalian Selenoprotein Thioredoxin Reductase 1 (TrxR1) (AID 488772);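 further: NADPH fluorescence in the first read after selenite addition and not the 8 min delta; series mostly up to about 57 µM; 0% is about no effect; a drop in NADPH fluorescence below the no-compound background marks a TrxR1 substrate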
Sequence of Thioredoxin reductase 1, cytoplasmic (Rattus norvegicus) (O89049 whole entry, looked up): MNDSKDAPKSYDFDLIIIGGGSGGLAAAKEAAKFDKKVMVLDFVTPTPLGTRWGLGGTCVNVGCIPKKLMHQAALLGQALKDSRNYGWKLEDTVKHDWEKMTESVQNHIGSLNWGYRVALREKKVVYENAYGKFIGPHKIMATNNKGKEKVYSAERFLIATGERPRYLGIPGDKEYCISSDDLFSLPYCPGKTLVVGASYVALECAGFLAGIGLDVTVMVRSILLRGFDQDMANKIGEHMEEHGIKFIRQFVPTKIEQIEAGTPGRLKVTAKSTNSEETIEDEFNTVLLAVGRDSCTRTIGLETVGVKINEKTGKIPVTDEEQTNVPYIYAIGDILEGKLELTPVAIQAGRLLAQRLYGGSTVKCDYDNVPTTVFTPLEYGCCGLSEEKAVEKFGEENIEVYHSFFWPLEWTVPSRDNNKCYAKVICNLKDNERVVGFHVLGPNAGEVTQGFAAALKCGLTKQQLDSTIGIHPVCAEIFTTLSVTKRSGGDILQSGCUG
Summary of the method: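 Quantitative HTS in Tris-HCl buffer at pH 7.5 with EDTA and Tween-20, using rat TrxR1, 400 uM NADPH and 400 uM selenite (final). A fall in initial NADPH fluorescence relative to background marked substrate behaviour.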

[4] = target: Thioredoxin reductase 1, cytoplasmic (Rattus norvegicus) (UniProt O89049); assay: qHTS Assay for Inhibitors of Mammalian Selenoprotein Thioredoxin Reductase 1 (TrxR1) (AID 488773); details: Potency: inhibition;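 further: drop in NADPH fluorescence over an 8 min run after selenite addition; series mostly up to about 57 µM; on the % scale 0 is the no-effect control and ±100 the full control effect; nearly all actives have a fitted effect of over 40% in size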
Summary of the method: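 Steps: enzyme (90 nM) plus NADPH (400 uM final), 5 min at ~22 deg C; compound added, 15 min; selenite (400 uM final) added; fluorescence followed for 8 min. Concentration-response curves derived from the normalized delta values.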

[5] = target: Flap endonuclease 1 (Homo sapiens) (UniProt P39748); assay: qHTS Validation Assay for the Inhibitors of Human Flap endonuclease 1 (FEN1) (AID 488816); further: potency means the concentration at half of the fitted maximal effect
Summary of the method: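 FEN1, dispensed as a 10 nM reagent, was preincubated with pin-transferred compounds for 15 min at room temperature before substrate was added (50 nM final). Plates were read at 0 and 15 min, and a four-parameter Hill equation was fitted to the concentration-response data.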

[6] = target: M-phase phosphoprotein 8 (Homo sapiens) (UniProt Q99549); assay: qHTS Validation Assay for Inhibitors for MPP8 Chromodomain Interactions with Methylated Histone Tails (AID 488949); further: nearly all actives have a fitted effect of over 55% in size; further: potency means the concentration at half of the fitted maximal effect
Sequence of M-phase phosphoprotein 8 (Homo sapiens) (Q99549 whole entry, looked up): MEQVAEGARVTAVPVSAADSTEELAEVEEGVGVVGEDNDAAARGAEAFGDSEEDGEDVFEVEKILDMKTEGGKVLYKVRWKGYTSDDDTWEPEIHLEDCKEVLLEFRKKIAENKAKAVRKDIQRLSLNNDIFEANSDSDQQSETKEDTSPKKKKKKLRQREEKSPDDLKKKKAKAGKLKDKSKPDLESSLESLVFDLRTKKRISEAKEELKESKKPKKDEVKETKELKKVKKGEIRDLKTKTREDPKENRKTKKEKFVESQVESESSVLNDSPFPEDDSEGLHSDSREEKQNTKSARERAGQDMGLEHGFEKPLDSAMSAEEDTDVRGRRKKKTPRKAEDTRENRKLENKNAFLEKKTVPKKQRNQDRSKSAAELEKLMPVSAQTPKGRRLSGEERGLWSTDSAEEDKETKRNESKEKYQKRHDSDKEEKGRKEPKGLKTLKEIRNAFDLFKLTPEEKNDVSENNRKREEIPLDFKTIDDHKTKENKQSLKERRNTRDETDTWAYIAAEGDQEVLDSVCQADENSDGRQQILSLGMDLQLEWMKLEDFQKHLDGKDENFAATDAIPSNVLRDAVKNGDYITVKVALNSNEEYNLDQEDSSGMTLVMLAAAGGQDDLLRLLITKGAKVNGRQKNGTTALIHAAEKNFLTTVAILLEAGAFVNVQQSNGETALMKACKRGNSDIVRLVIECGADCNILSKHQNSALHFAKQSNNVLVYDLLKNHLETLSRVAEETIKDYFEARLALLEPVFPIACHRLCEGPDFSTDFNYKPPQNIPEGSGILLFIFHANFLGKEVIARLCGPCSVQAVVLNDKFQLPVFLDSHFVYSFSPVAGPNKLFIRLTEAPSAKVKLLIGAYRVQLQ
Summary of the method: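 MPP8 (50 nM) was preincubated with biotinylated H3(1-18)K9me3 peptide (50 nM) in PBS pH 7.4, 0.01% Tween-20 for 30 min at room temperature, then with compounds for 30 min; binding was detected by AlphaScreen.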

[7] = target: Chromobox protein homolog 1 (Homo sapiens) (UniProt P83916); assay: qHTS Validation Assay for Inhibitors of HP1-beta Chromodomain Interactions with Methylated Histone Tails (AID 488953); further: nearly all actives have a fitted effect of over 50% in size; further: potency means the concentration at half of the fitted maximal effect
Summary of the method: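 Measured as loss of AlphaScreen luminescence from streptavidin donor and nickel acceptor beads (10 ug/mL final) bridging HP1-beta and biotin-H3(1-18)K9me3, each 50 nM. Compounds met the preassembled complex for 30 min at RT.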

[8] = target: Methanococcus maripaludis chaperonin (MmCpn) (UniProt Q6LX38); assay: High-Throughput Screening for Modulators of Cytosolic Chaperonin Activity: MmCpn Primary Screen (AID 488978);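 further: 50 nM MmCpn enzyme hydrolysing 30 µM ATP at 37 °C; 0% is about no effect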
Sequence of Methanococcus maripaludis chaperonin (MmCpn) (Q6LX38 1-543): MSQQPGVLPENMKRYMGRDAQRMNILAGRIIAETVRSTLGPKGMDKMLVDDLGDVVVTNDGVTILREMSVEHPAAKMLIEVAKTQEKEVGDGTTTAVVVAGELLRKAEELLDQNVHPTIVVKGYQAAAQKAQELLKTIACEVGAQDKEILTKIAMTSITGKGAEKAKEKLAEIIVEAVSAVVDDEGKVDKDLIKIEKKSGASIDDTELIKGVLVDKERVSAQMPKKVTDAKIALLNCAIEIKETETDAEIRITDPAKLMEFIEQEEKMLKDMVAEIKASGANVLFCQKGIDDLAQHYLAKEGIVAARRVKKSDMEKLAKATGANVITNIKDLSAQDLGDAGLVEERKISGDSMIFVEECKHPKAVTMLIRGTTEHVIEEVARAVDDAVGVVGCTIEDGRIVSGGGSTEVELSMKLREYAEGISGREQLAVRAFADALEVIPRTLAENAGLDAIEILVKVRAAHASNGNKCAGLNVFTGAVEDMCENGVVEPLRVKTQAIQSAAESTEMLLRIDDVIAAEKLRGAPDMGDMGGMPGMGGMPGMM
Summary of the method: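 MmCpn (50 nM final) was preincubated with compound 5 min at RT, then 30 uM ATP (final) was added and the reaction ran 10 min at 37C. ADP produced was detected by Transcreener HTRF (ex 320 nm; em 590/665 nm).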

[9] = target: Transient receptor potential cation channel subfamily V member 1 (Homo sapiens) (UniProt Q8NER1); assay: HTS Assay for Compounds that Act as Enhancers of the Vanilloid Receptor 1 (AID 488979); further: 0% is about no effect
Summary of the method: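 TRPV1-expressing cells loaded with Fluo-8 calcium dye; compounds added and calcium influx read kinetically for 3 min (agonist phase), then capsaicin at EC20 added and read 2 min more for enhancement. Fluorescence ex 480/em 520 nm.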

[10] = target: Thyrotropin receptor (Homo sapiens) (UniProt P16473); assay: qHTS Assay for Antagonists of the Thyroid Stimulating Hormone Receptor (AID 488980); further: series mostly up to about 58 µM; 0% is about no effect
Sequence of Thyrotropin receptor (Homo sapiens) (P16473 whole entry, looked up): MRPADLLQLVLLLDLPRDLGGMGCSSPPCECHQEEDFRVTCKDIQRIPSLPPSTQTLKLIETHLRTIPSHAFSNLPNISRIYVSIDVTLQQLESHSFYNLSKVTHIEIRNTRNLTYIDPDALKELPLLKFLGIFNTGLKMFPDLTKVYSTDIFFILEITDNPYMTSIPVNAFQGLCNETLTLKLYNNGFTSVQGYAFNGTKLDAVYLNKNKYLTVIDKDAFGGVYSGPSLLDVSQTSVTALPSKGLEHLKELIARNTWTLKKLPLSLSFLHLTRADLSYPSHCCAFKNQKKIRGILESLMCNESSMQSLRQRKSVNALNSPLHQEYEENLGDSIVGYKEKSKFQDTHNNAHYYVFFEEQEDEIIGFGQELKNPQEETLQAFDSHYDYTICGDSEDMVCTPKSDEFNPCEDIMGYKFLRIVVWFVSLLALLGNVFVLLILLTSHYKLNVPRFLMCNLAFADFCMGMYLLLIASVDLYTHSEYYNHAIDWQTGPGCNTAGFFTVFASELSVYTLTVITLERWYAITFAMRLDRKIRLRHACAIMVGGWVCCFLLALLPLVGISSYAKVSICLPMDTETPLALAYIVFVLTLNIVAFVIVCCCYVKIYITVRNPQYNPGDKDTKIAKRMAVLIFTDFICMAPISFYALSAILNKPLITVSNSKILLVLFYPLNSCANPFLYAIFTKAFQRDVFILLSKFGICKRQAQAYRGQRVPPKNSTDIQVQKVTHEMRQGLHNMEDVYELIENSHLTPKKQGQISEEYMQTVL
Summary of the method: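 HEK293 cells transfected with human TSHR, suspended in HEPES-buffered HBSS with 70 uM RO 20-1724, were treated with compounds plus TSH at EC80 (4 nM final). cAMP was measured by competitive HTRF (cryptate anti-cAMP antibody, cAMP-d2 acceptor).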

[11] = target: D(1A) dopamine receptor (Homo sapiens) (UniProt P21728); assay: HTS Assay for Allosteric Agonists of the Human D1 Dopamine Receptor: Primary Screen for Potentiators (AID 488982); further: potency means the concentration at half of the fitted maximal effect
Summary of the method: (§1)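 Tetracycline-induced HEK293 T-REx cells force-coupled to calcium signalling were incubated overnight at 30 C and dye-loaded at room temperature. Calcium flux over 180 s after compound addition flagged agonists; a further 180 s read after EC20 dopamine flagged potentiators.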

[12] = target: D(1A) dopamine receptor (Homo sapiens) (UniProt P21728); assay: HTS Assay for Allosteric Agonists of the Human D1 Dopamine Receptor: Primary Screen for Antagonists (AID 488983);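 further: calcium flux response to an EC80 dopamine challenge measured with no-wash dye; nearly all actives have a fitted effect of over 65% in size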; further: potency means the concentration at half of the fitted maximal effect
Summary of the method: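 Screening of inducible HEK293 T-REx D1 cells: compound first, EC80 dopamine 180 s later, each phase read kinetically for calcium over 180 s.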

[13] = Validation screen for small molecules that induce genotoxicity in human embryonic kidney (HEK293T) cells expressing luciferase-tagged ELG1 (AID 493106); further: 0% is about no effect
Summary of the method: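 Reporter-gene quantitative HTS in HEK293T cells carrying luciferase-tagged ELG1, whose level climbs under genotoxic stress. Compound exposure lasts 16 hr at 37 °C before luciferase detection.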

[14] = target: Thyrotropin-releasing hormone receptor (Homo sapiens) (UniProt P34981); assay: qHTS for Small Molecule Agonists and Allosteric Enhancers of Human TRH Receptor: Validation Screen for Agonists (AID 493127;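 active means calcium activation more than 3 SD above the typical response in the agonist read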;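 further: intracellular calcium rise by fluo-8 fluorescence before TRH EC20 addition; 0% is about no effect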); details: TRH receptor agonist cell assay; at 2 µM; stronger effect = higher value
Summary of the method: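 Gq-coupled calcium mobilization in TRHR cells after compound addition, monitored kinetically with fluo-8 dye on an FDSS reader.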

[15] = Quantitative high throughput screen for delayed death inhibitors of the malarial parasite plastid, 48 hour incubation (AID 488752); further: nearly all actives have a fitted effect of over 65% in size; further: potency means the concentration at half of the fitted maximal effect
Summary of the method: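 One parasite generation (48 h, 37 C, 5% CO2) of luciferase-reporter P. falciparum in erythrocytes is run with test compound; decreased luminescence indicates inhibited growth.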

[16] = target: D(1A) dopamine receptor (Homo sapiens) (UniProt P21728); assay: HTS Assay for Allosteric Agonists of the Human D1 Dopamine Receptor: Primary Screen for Agonists (AID 488981); further: potency means the concentration at half of the fitted maximal effect; on activation: 0% is about no effect
Summary of the method: as §1

[17] = target: ATPase family AAA domain-containing protein 5 (Homo sapiens) (UniProt Q96QE3); assay: Validation screen for small molecules that inhibit ELG1-dependent DNA repair in human embryonic kidney (HEK293T) cells expressing luciferase-tagged ELG1 (AID 493107); further: nearly all actives have a fitted effect of over 70% in size; further: potency means the concentration at half of the fitted maximal effect
Sequence of ATPase family AAA domain-containing protein 5 (Homo sapiens) (Q96QE3 whole entry, looked up, the tested form may be a part): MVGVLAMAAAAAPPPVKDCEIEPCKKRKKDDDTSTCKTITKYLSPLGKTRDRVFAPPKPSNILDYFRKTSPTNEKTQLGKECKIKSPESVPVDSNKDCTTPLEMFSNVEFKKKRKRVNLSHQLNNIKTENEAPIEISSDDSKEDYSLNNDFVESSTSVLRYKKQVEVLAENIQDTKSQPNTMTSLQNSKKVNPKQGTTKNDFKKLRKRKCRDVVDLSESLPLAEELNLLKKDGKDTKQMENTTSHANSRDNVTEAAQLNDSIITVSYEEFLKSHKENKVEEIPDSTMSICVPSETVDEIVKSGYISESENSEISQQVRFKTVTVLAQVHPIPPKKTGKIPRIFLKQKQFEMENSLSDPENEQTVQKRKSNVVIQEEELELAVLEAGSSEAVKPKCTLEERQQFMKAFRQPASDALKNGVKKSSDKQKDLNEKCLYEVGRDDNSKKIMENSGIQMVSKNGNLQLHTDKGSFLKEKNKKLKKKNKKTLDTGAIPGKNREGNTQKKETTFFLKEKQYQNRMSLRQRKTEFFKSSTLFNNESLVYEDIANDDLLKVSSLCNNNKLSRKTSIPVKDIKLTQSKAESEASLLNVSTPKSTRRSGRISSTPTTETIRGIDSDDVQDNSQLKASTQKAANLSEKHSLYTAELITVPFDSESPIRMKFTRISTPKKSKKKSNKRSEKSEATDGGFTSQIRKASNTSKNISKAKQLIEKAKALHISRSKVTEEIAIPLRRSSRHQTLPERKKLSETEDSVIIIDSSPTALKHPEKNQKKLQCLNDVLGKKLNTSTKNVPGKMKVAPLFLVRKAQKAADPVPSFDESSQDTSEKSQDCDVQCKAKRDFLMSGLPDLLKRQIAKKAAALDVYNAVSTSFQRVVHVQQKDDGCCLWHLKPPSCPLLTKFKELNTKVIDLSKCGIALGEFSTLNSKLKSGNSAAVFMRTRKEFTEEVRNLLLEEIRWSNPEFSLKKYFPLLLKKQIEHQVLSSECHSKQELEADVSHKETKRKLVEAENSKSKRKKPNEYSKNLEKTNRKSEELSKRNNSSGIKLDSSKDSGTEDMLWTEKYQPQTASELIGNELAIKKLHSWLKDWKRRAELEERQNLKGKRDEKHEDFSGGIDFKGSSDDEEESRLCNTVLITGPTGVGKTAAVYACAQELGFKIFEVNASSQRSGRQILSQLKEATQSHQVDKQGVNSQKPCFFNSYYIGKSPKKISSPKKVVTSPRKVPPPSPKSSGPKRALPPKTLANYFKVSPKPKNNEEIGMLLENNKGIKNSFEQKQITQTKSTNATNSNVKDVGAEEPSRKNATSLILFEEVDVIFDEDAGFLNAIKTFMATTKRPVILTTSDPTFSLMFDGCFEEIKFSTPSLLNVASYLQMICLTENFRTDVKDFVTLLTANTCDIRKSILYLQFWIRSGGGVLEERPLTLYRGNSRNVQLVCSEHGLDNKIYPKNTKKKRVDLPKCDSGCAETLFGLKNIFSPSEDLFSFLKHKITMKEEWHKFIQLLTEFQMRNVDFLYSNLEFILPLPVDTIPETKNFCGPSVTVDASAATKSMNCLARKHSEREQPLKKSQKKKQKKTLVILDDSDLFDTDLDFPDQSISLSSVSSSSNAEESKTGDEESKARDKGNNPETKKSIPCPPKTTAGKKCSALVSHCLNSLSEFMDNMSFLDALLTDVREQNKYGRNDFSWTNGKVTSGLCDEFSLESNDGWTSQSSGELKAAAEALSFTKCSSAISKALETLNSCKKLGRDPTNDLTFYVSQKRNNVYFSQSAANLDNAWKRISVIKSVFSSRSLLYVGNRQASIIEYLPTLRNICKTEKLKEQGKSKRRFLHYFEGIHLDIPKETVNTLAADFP
Summary of the method: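 Quantitative HTS in HEK293T cells carrying luciferase-tagged ELG1, stimulated with 5-fluorouridine alongside compound for 16 hr. Loss of luciferase signal marks inhibition of ELG1 response.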

[18] = target: ATP-dependent 6-phosphofructokinase (Trypanosoma brucei brucei) (UniProt O15648); assay: qHTS Validation Assay to Find Inhibitors of T. brucei phosphofructokinase (AID 485368)
Summary of the method: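 Activity was read as ADP production by luminescence (ADP-Glo) after 45 min at room temperature. The enzyme was 1.25nM PFK in 0.1M TEA pH 8.0 with 0.5 mM F6P, 0.1mM ATP and 5 mM MgCl2. Compounds were titrated up to 57 uM and % activity normalized to no-enzyme and full-enzyme controls.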

OC[C@H]1O[C@@H](n2cnc3cncnc32)[C@H](O)[C@@H]1O
active: Potency [2] 3.29 µM
inactive: outcome [1] | outcome [3] | Potency [4] | Potency [5] | Potency [6] | Potency [7] | outcome [8] | outcome [9] | outcome [10] | Potency [11] | Potency [12] | Potency [13] | activation [14] 1.44%

N[C@@H](CCC(=O)N[C@H](CSN=O)C(=O)NCC(=O)O)C(=O)O
inactive: outcome [1] | Potency [15] | outcome [3] | Potency [4] | Potency [5] | Potency [6] | outcome [8] | outcome [9] | outcome [10] | Potency [16] | Potency [11] | Potency [12] | Potency [13] | Potency [17] | activation [14] 1.31%

CCN1C(=O)C=CC1=O
inactive: outcome [1] | Potency [15] | Potency [4] | Potency [5] | Potency [6] | outcome [8] | outcome [9] | outcome [10] | Potency [16] | Potency [11] | Potency [12] | Potency [13] | Potency [17] | activation [14] 1.12%

CCCCCCCCCCC(C)(C)C(=O)Nc1c(OC)cc(OC)cc1OC
inactive: outcome [1] | outcome [3] | Potency [4] | Potency [5] | Potency [6] | Potency [7] | outcome [8] | Potency [11] | Potency [13] | Potency [17]

N#Cc1cc([N+](=O)[O-])c2sc(C(N)=O)[n+]([O-])c2c1
active: Potency [17] 16.4 µM
inactive: outcome [1] | Potency [4] | Potency [5] | Potency [6] | outcome [8] | Potency [16] | Potency [11] | Potency [12] | Potency [13]

CC[n+]1c(/C=C/C=C2/N(C)c3ccccc3C2(C)C)sc2ccccc21
inactive: outcome [1] | outcome [3] | Potency [4] | outcome [8] | Potency [11] | Potency [12] | Potency [13]
active: Potency [5] 26.7 µM | Potency [6] 15 µM | Potency [16] 11.2 µM | Potency [17] 2.31 µM

Nc1nc2c(nc(Br)n2C2OC3COP(=O)(O)O[C@@H]3C2O)c(=O)[nH]1 (some centres undefined)
inactive: outcome [1] | Potency [4] | Potency [5] | Potency [6] | outcome [8] | Potency [16] | Potency [11] | Potency [12] | Potency [13] | Potency [17]

C#CC(N)CCC(=O)O (centres undefined)
inactive: Potency [18] | Potency [2] | Potency [15] | outcome [3] | Potency [4] | Potency [5] | Potency [6] | Potency [7] | outcome [8] | outcome [9] | outcome [10] | Potency [16] | Potency [11] | Potency [12] | Potency [13] | Potency [17] | activation [14] 0.625%

C[C@H](NC(=O)/C(C#N)=C/c1ccc(O)c(O)c1)c1ccccc1
inactive: outcome [1] | outcome [3] | Potency [5] | outcome [8] | outcome [9] | outcome [10] | Potency [16] | Potency [11] | Potency [13] | Potency [17] | activation [14] -3.19%

CNCCc1cnc(CCC(c2ccccc2)c2ccccc2)[nH]1
inactive: outcome [1] | outcome [3] | Potency [4] | Potency [5] | Potency [6] | outcome [8] | Potency [11] | Potency [12] | Potency [13] | Potency [17]

N#C/C(=C\c1ccc(O)c(O)c1)C(=O)NCCCNC(=O)/C(C#N)=C/c1ccc(O)c(O)c1
inactive: outcome [1] | outcome [8] | outcome [9] | outcome [10] | Potency [16] | Potency [12] | Potency [13] | activation [14] -0.0625%

Cc1nc2n(c(=O)c1CCN1CCC(c3noc4cc(F)ccc34)CC1)CCCC2O (centres undefined)
inactive: outcome [1] | outcome [3] | Potency [4] | Potency [6] | outcome [8] | Potency [16] | Potency [11] | Potency [13] | Potency [17]
active: Potency [12] 1 µM

CC[C@@H]1Cc2cc(O)ccc2C2=C1c1ccc(O)cc1C[C@H]2CC
35.5 µM (active) and inactive: Potency [6]
inactive: Potency [18] | Potency [2] | outcome [3] | Potency [4] | Potency [5] | outcome [8] | outcome [9] | outcome [10] | Potency [16] | Potency [13] | activation [14] 6.69%
active: Potency [15] 13.1 µM | Potency [7] 31.6 µM | Potency [11] 2.59 µM

O=C(O)/C(=C/c1c(C(=O)O)[nH]c2cc(Cl)cc(Cl)c12)c1ccccc1
inactive: outcome [1] | outcome [3] | Potency [4] | Potency [5] | Potency [6] | outcome [8] | outcome [9] | outcome [10] | Potency [11] | Potency [12] | Potency [13] | Potency [17] | activation [14] 1.12%

CC(C)(C)NCC(O)COc1cccc2[nH]c(=O)[nH]c12 (centres undefined)
inactive: Potency [18] | Potency [2] | Potency [15] | outcome [3] | Potency [4] | Potency [5] | Potency [6] | Potency [7] | outcome [8] | outcome [9] | outcome [10] | Potency [16] | Potency [11] | Potency [12] | Potency [13] | activation [14] 1.12%
